Experimental data taken from PubChem BioAssay (NCI).
This is part of a sample that, as a whole, favours compounds with a hit. Of some 79,000 tested, about 15% had one in any assay. Calls of active or inactive are those of the source. No stated cut-off is given here; in the data, active means growth inhibition above about 70%; inactive means the rest.

Legend:
[1] = NCI Yeast Anticancer Drug Screen. Data for the rad52 strain (AID 147);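 further: 0% = growth of vehicle-treated control cultures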; conditions: S. cerevisiae rad52 mutant growth inhibition, stronger effect = higher value
In short: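 Compounds are applied to a genetically defined yeast strain lacking normal DNA damage repair, and inhibition of growth is expressed relative to cultures given vehicle only.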

[2] = NCI Yeast Anticancer Drug Screen. Data for the wt1 strain (AID 149);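 further: 0% = growth of vehicle-treated wt1 cultures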; conditions: S. cerevisiae wt1 strain (SPY 50644) growth inhibition, stronger effect = higher value
In short: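 The wt1 strain was treated with compounds, and growth was compared with vehicle-treated cultures to give inhibition.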

[3] = NCI Yeast Anticancer Drug Screen. Data for the rad50EPP+ strain (AID 151);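 further: 0% = growth of vehicle-treated control cultures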; conditions: S. cerevisiae rad50 mutant strain, stronger effect = higher value
In short: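 Compounds were applied to the rad50EPP+ yeast strain, which bears a defined DNA repair alteration, and growth inhibition was determined relative to vehicle-treated cultures.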

[4] = NCI Yeast Anticancer Drug Screen. Data for the mgt1 strain (AID 153); conditions: S. cerevisiae mgt1 mutant growth inhibition, stronger effect = higher value
In short: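 Strain: mgt1 yeast, one of a set carrying defined DNA damage repair or cell cycle control alterations. Compound-treated growth compared with vehicle.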

[5] = NCI Yeast Anticancer Drug Screen. Data for the rad50 strain (AID 155);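 further: 0% = growth of vehicle-only cultures of the same strain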; conditions: S. cerevisiae rad50 strain growth inhibition, stronger effect = higher value
In short: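 Cells are treated with compound, grown, and their growth is then scored against vehicle-only cultures of the same repair-deficient yeast strain.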

[6] = NCI Yeast Anticancer Drug Screen. Data for the mec2-1 strain (AID 157); conditions: S. cerevisiae mec2-1 strain, stronger effect = higher value
In short: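 Strain: mec2-1 (DNA repair/cell cycle alteration). Compound exposure, then growth measured; inhibition expressed relative to vehicle.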

[7] = NCI Yeast Anticancer Drug Screen. Data for the rad14 strain (AID 159);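 further: 0% = growth of vehicle-treated control cultures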; conditions: S. cerevisiae rad14 strain growth inhibition, stronger effect = higher value
In short: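 Readout: yeast growth inhibition, referenced to vehicle-only cultures. Strain bears a defined alteration in DNA damage repair.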

[8] = NCI Yeast Anticancer Drug Screen. Data for the sgs1 mgt1 strain (AID 161);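 further: 0% = growth of cultures given vehicle only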; conditions: S. cerevisiae sgs1 mgt1 strain, stronger effect = higher value
In short: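 Read-out: growth inhibition vs vehicle controls. Cells: mutant yeast strain deficient in DNA damage repair.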

[9] = NCI Yeast Anticancer Drug Screen. Data for the CLN2oe strain (AID 163);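 further: 0% = growth of vehicle-only control cultures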; conditions: S. cerevisiae CLN2oe strain, stronger effect = higher value
In short: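 Growth of a genetically modified yeast strain is measured after compound exposure and compared with cultures given vehicle alone.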

[10] = NCI Yeast Anticancer Drug Screen. Data for the cln2 rad14 strain (AID 165);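 further: 0% = growth equal to vehicle treated cultures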; conditions: S. cerevisiae cln2 rad14 strain, stronger effect = higher value
In short: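 Compounds are applied to the cln2 rad14 yeast strain, and growth is then compared with that of vehicle-treated cultures to give inhibition.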

[11] = NCI Yeast Anticancer Drug Screen. Data for the bub3 strain (AID 167); conditions: S. cerevisiae bub3 mutant strain, stronger effect = higher value
In short: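 Part of a panel of yeast mutants defective in DNA damage repair or cell cycle regulation. Each strain is grown with compound, and inhibition is calculated relative to solvent-treated cultures.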

[12] = NCI Yeast Anticancer Drug Screen. Data for the wt2 strain (AID 169);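 further: 0% = growth of vehicle-treated yeast cultures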; conditions: S. cerevisiae wt2 strain growth inhibition, stronger effect = higher value
In short: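 This strain belongs to a panel of yeast strains with defined genetic alterations in DNA damage repair or cell cycle control. Compounds are applied, and growth inhibition is measured against vehicle-treated cultures.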

[13] = NCI Yeast Anticancer Drug Screen. Data for the mlh1 strain (AID 171);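 further: 0% = growth of vehicle-treated control cultures of the same strain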; conditions: S. cerevisiae mlh1 strain growth inhibition, stronger effect = higher value
In short: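 Growth of the mutant yeast strain after compound exposure, expressed as inhibition relative to vehicle-only controls.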

[14] = NCI Yeast Anticancer Drug Screen. Data for the sgs1 strain (AID 173);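 further: 0% = growth of vehicle-only control cultures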; conditions: S. cerevisiae sgs1 mutant, stronger effect = higher value
In short: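 Growth of a yeast strain bearing a defined genetic alteration is measured after compound treatment. Inhibition is expressed relative to vehicle-only controls.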

[15] = NCI Yeast Anticancer Drug Screen. Data for the mlh1 rad18 strain (AID 175); conditions: S. cerevisiae mlh1 rad18 strain growth inhibition, stronger effect = higher value
In short: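 Read-out is yeast growth inhibition, calculated against vehicle-only controls. The compound was applied to a strain engineered with DNA damage repair alterations.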

[16] = NCI Yeast Anticancer Drug Screen. Data for the rad18 strain (AID 177); conditions: S. cerevisiae rad18 mutant growth inhibition, stronger effect = higher value
In short: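 Growth of the mutant yeast strain after compound exposure, normalised to vehicle-only cultures.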

[17] = at 5.0 µM (retest, dose inferred, filed as 0.5)
[18] = at 50.0 µM (retest, dose inferred, filed as 5.0)

Measured: growth inhibition

COC(=O)CCNc1c2ccccc2nc2cccc([N+](=O)[O-])c12
inactive: [3]; at 1.2 µM 18% | [3]; at 3.7 µM 49% | [4]; at 1.2 µM 61% | [9]; at 1.2 µM 7% | [9]; at 3.7 µM 50% | [11]; at 1.2 µM -13% | [11]; at 3.7 µM 11% | [11]; [17] 10% | [11]; at 11.0 µM 66% | [12]; at 1.2 µM 5% | [12]; at 3.7 µM 27%
active: [1]; at 1.2 µM 97% | [1]; at 3.7 µM 97% | [1]; at 11.0 µM 97% | [1]; at 33.0 µM 98% | [1]; at 100.0 µM 98% | [2]; at 1.2 µM 79% | [2]; at 3.7 µM 87% | [2]; at 11.0 µM 96% | [2]; at 33.0 µM 97% | [2]; at 100.0 µM 97% | [3]; at 11.0 µM 80% | [3]; at 33.0 µM 93% | [3]; at 100.0 µM 97% | [4]; at 3.7 µM 74% | [4]; at 11.0 µM 87% | [4]; at 33.0 µM 97% | [4]; at 100.0 µM 97% | [5]; at 1.2 µM 95% | [5]; at 3.7 µM 95% | [5]; [17] 95% | [5]; at 11.0 µM 96% | [5]; at 33.0 µM 97% | [5]; [18] 98% | [5]; at 50.0 µM 86% | [5]; at 100.0 µM 97% | [6]; at 1.2 µM 97% | [6]; at 3.7 µM 97% | [6]; [17] 90% | [6]; at 11.0 µM 98% | [6]; at 33.0 µM 98% | [6]; [18] 99% | [6]; at 50.0 µM 91.3% | [6]; at 100.0 µM 98% | [7]; at 1.2 µM 99% | [7]; at 3.7 µM 99% | [7]; at 11.0 µM 99% | [7]; at 33.0 µM 99% | [7]; at 100.0 µM 99% | [8]; [17] 94% | [8]; [18] 98% | [8]; at 50.0 µM 81.2% | [9]; at 11.0 µM 89% | [9]; at 33.0 µM 96% | [9]; at 100.0 µM 98% | [10]; [17] 99% | [10]; [18] 99% | [10]; at 50.0 µM 89.4% | [11]; at 33.0 µM 96% | [11]; [18] 99% | [11]; at 50.0 µM 84% | [11]; at 100.0 µM 99% | [12]; at 11.0 µM 85% | [12]; at 33.0 µM 97% | [12]; at 100.0 µM 99% | [13]; at 1.2 µM 84% | [13]; at 3.7 µM 91% | [13]; at 11.0 µM 95% | [13]; at 33.0 µM 96% | [13]; at 100.0 µM 97% | [14]; at 1.2 µM 97% | [14]; at 3.7 µM 96% | [14]; at 11.0 µM 98% | [14]; at 33.0 µM 98% | [14]; at 100.0 µM 98% | [15]; [17] 96% | [15]; [18] 99% | [15]; at 50.0 µM 81.1% | [16]; at 1.2 µM 97% | [16]; at 3.7 µM 97% | [16]; at 11.0 µM 95% | [16]; at 33.0 µM 97% | [16]; at 100.0 µM 97%
